An excerpt weighted towards active compounds, which were near 4.8% of everything screened.
USP2a block – inhibitors of human ubiquitin-specific protease USP2a; Potency, µM (doses to about 38.3 µM), for inactives: at the highest dose activity change, negative = inhibition, hits mostly inhibitors; USP2 core, Ub-CHOP2 coupled fluorogenic reporter, 485/531; 0.01% of 330,000 active; O75604;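 also: potency is read from the fitted curve at half-maximal effect; plate controls were DMSO wells for no effect and full inhibition by NEM control for full effect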
Target sequence (O75604 whole entry, looked up): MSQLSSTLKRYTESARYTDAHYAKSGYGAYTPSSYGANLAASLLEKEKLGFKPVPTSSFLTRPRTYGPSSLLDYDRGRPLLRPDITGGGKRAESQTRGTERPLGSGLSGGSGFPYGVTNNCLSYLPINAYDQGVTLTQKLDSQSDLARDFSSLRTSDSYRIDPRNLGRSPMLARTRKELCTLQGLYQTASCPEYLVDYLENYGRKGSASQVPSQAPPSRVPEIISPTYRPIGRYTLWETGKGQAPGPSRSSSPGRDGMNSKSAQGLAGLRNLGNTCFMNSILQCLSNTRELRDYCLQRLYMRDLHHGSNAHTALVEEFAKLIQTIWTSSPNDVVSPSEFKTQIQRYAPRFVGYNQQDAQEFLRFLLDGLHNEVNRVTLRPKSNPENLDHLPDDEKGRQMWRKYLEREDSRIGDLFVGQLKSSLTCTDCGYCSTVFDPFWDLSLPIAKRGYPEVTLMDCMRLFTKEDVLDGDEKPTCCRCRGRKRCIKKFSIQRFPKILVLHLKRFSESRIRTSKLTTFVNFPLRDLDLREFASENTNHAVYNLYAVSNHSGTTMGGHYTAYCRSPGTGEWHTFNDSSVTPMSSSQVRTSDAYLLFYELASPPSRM
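Cell-free coupled assay: 10nM USP2 core preincubated 30min RT with compound in Tris-HCl pH 8.0/CaCl2/CHAPS buffer, then 25nM Ub-CHOP2 and 25nM reporter substrate; fluorescence (Ex 485/Em 531) read after 60min RT, normalized to NEM inhibition, concentration-response curves fitted.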
S2 tox – viability counter-screen for ATXN expression inhibitors; AID 651635; 0.49% of 400,000 active; Potency, µM (top dose mostly 56.7 µM), hits mostly cytotoxic; S2 cells (HEK-293 line with an ATXN2-luciferase reporter) viability, CellTiter-Fluor protease fluorescence, 24 h; also: potency is read from the fitted curve at half-maximal effect; nearly all actives have a fitted effect of over 40% in size
ATXN2 expr inh – inhibitors of ATXN2 expression | HEK-293 ATXN2-luciferase reporter, luminescence, 24 h | Potency, µM (doses to about 57 µM), inactives show top-dose activity change, negative = inhibition, usual class: inhibitors | 0.72% of 360,000 active | AID 1745845; also: potency is read from the fitted curve at half-maximal effect; % is scaled to controls: 0 for no effect and ±100 for the full control effect; nearly all actives have a fitted effect of over 55% in size
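qHTS (up to 57 uM final) was run with 24 h compound exposure of reporter cells at 37 °C. Each well was multiplexed: SteadyGlo luminescence measured ATXN2-luciferase expression after a fluorogenic Gly-Phe-AFC viability readout (25 uM final).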
USP1 inh – inhibitors of human USP1/UAF1 deubiquitinase | AID 743255 | O94782 | recombinant USP1/UAF1, Ub-Rhodamine cleavage fluorescence | 0.23% of 390,000 active | Potency, µM (top dose mostly 57.1 µM), inactives show top-dose activity change, negative = inhibition, most hits filed as inhibitors; also: potency is read from the fitted curve at half-maximal effect; % is scaled to controls: 0 for no effect and ±100 for the full control effect; nearly all actives have a fitted effect of over 60% in size
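High-throughput fluorogenic screen: 1nM USP1/UAF1 complex, Ub-Rho substrate 150nM final, 50mM HEPES pH 7.8 with 0.5mM EDTA, 0.1 mg/ml BSA, 1mM TCEP and 0.01% Tween-20.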
IL-1B inflam inh – inflammasome signaling inhibition, IL-1 beta readout; 4.7% of 360,000 active; THP-1 LPS/ATP IL-1B secretion, AlphaLISA, 16 h; stronger effect = lower value; activity change, % at 57.5 µM; in the data active = activity change below about -50%; inconclusive = mostly about -30% to -49%; also: % is scaled to controls: 0 for no effect and ±100 for the full control effect
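Secreted IL-1B measured by AlphaLISA bead assay after 16 h compound exposure of THP-1 cells; compounds (final up to 57.5 uM) added 1 h before LPS (250 ng/mL) and ATP (1.25 mM) stimulation; lower signal means less secretion.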
The depositor's hits bear a star; i = inactive; ? = inconclusive; nt = not tested or not shown; [ ] = dose if it differs, or a comment. Unless noted, calls follow the shape of the dose curve; as a rule, active = well fitted curve in the direction sought with a large enough effect; inconclusive = small, poorly fitted or top-dose-only effect, or another doubt; inactive = no such curve, though single readings can be large; an effect the other way counts as inactive or inconclusive.

SMILES	USP2a block	S2 tox	ATXN2 expr inh	USP1 inh	IL-1B inflam inh
COc1cccc(-c2cnc3cccnn23)c1	nt	i	71%	nt	-7
Cc1nnc(NC(=O)c2nc(S(=O)(=O)Cc3ccccc3)ncc2Cl)s1	-1%	32µM*	?	-14%	-103*
O=C(NCCCCCCCN1CCCCCCC1)C(C1CCCCC1)C1CCCCC1	nt	nt	?	-4%	-82*
Cc1c(P(=S)(c2ccccc2)c2ccccc2)[n+]2ccccc2n1C/C=C/c1ccccc1	nt	14µM*	?	nt	nt
CCN1/C(=C/c2sc(-c3ccccc3C)c[n+]2C)Sc2ccccc21	4%	nt	?	-17%	-99*
Cc1ccc(/C=C/C(=O)c2ccc([N+](=O)[O-])o2)cc1	3%	8.9µM*	?	-16%	-113*
CC(C)OC(=O)c1cc(C(=O)OC(C)C)cc([N+](=O)[O-])c1	nt	i	-16%[116 µM]	nt	nt
CCOP(=O)(OCC)C(NC(=O)Nc1ccc(Cl)c(Cl)c1)c1ccccc1 (centres undefined)	-1%	i	-12%	-18%	-3
O=S(=O)(O)NC1CCCCC1	nt	i	3%	nt	nt
CN(C)c1ccc(/C=C/c2c([N+](=O)[O-])c(=O)n(C)c(=O)n2C)cc1	2%	i	-13%	-7%	-1
COc1ccc(OCC(O)CN(CC(O)COc2ccc(OC)cc2)c2cccc(O)c2)cc1 (centres undefined)	-6%	i	-8%	-18%	-50*
Cc1nn(CC(=O)N2CCN(c3ccccc3)CC2)c(=O)c2cc3sccc3n12	nt	nt	nt	7%	nt
CCOc1ccccc1NC(=O)c1nnn(-c2ccc3c(c2)OCCO3)c1N	0%	?	-2%	-10%	?
COc1ccccc1-c1cc(C(F)(F)F)nc(N2CCCC2)n1	-8%	i	4%	-10%	30
COc1ccc(S(=O)(=O)N(CCCN2CCCC2=O)Cc2cc3cc(C)c(C)cc3[nH]c2=O)cc1	3%	?	0%	-22%	-73*
COCCN(Cc1ccccc1)C(=S)Nc1ccc(OC(F)F)cc1	1%	i	-19%[11.3 µM]	-14%	-29
Cc1cc(C(=O)N[C@H](c2ccccc2)[C@@]2(C)C[C@@H]2[C@@H](C)C(=O)Nc2ccc3ccccc3c2)no1	1%	?	-17%	-31%	-54*
Cc1ncoc1C(=O)N1CCOc2ccc(CN3CCN(c4ccccn4)CC3)cc2C1	nt	i	nt	nt	nt
CC(N)c1csc(Nc2ccc(C(=O)c3ccccc3)cc2)n1 (centres undefined)	nt	i	-10%	nt	-52*
COc1ccc(C(=O)/C(=C/O)N=Nc2ccc(F)cc2)cc1	8%	22µM*	?	-20%	-99*
CCCn1c(O)c(/C=C2\C=NN=C2c2ccccc2)sc1=S	2%	?	-30%	-22%	?
COc1cc(-c2ccc3oc(-c4ccsc4)cc(=O)c3c2)cc(OC)c1OC	2%	?	?	-14%	-58*
COc1cccc(/C=C2\NC(=O)NC2=O)c1O	2%	i	6%	-18%	-50*
CCOc1cc(C(=S)N2CCOCC2)ccc1OS(=O)(=O)c1ccc(OC)cc1	1%	i	-17%	-23%	-29
COc1cc(Cl)c(CN2CCC(CO)(CCOc3ccccc3)CC2)cc1OC	3%	i	-11%	-7%	?
SMILES	USP2a block	S2 tox	ATXN2 expr inh	USP1 inh	IL-1B inflam inh
CCN(Cc1ccc2c(c1)OCO2)C(=O)/C=C/c1cccc(Br)c1	0%	i	38%	-19%	-24
CC(C)(C)c1nc(SCC(=O)NNC(=O)c2ccccc2)c2ccccc2n1	0%	i	-9%	-11%	-91*
CC(=O)Nc1nc(C)c(-c2csc(Nc3ccc(O)cc3)n2)s1	0%	?	-17%	-17%	-88*
CC(=O)c1ccc(-c2cnc3c(NC=O)cc(-c4ccc(C(=O)NC5CC5)cc4)cn23)cc1	nt	?	?	nt	-64*
COc1ccc(/C=C/C(=O)Nc2nc(-c3cccs3)ns2)cc1	nt	nt	nt	-5%	nt
O=C(CCC(=O)N1CCN(S(=O)(=O)c2ccc3ccccc3c2)CC1)Nc1cc(Cl)cc(Cl)c1	-5%	i	nt	-23%	-53*
COc1ccccc1-c1c(-c2ccc(OCC(=O)NN)cc2O)n[nH]c1C(F)(F)F	-3%	i	0%	-8%	-23
